Measurements from PubChem BioAssay (NCI).
Compounds without any hit were thinned out: in the full panel of roughly 83,000, 20% have a hit.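 Single-concentration screen, 48 h exposure, 96-well plates. Endpoint: percent growth. Below 10 = active.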 Activity calls are given as the source filed them.

Each compound was assayed on HL-60(TB) leukemia (assay: NCI-60 one-dose screen, 48 h (100 = growth as untreated, 0 = no growth, -100 = all killed)). Conditions: 10 µM unless noted.

| Compound | growth |
| --- | --- |
| S=c1nc(-c2ccccc2)oc(=NC2CCCCC2)n1C1CCCCC1 | -36.5% (active) |
| COc1ccc(-n2c(COc3ccc(F)cc3)n[nH]c2=S)cc1 | 126% (inactive) |
| O=S1(=O)CCC(N(/N=C/c2ccco2)c2ccccc2)C1 (stereo not given) | 100% (inactive) |
| COc1cc(-c2nc(SCCC(C)C)nc(Nc3ccc(F)cc3)c2C#N)cc(OC)c1OC | 84.9% (inactive) |
| CCCCC(O)(c1ccc(Cl)cc1)C(CN1CCOCC1)c1ccc(Cl)cc1 (stereo not given) | 53.6% (inactive) |
| CCCCCCCCCCN(CCCCCCCCCC)CC(=O)c1ccc2cc(Br)c3ccccc3c2c1 | -62.2% (active) |
| COc1ccc(NC(=O)n2nc(/C=C\c3ccc(O)c(OC)c3)cc2/C=C\c2ccc(O)c(OC)c2)cc1 | 5.32% (active) |
| CCOC(=O)C1=C(C)NC(C)=C(C(=O)OCC)C1(C)C | 69.3% (inactive) |
| Cc1cc(C)c(S(=O)O)c(C)c1 | 102% (inactive) |
| C=C1C(=O)O[C@H]2[C@H]1CC/C(COC(=O)CCCCCCCC(=O)OC/C1=C/CC[C@@]3(C)O[C@H]3[C@H]3OC(=O)C(=C)[C@@H]3CC1)=C\CC[C@@]1(C)O[C@@H]21 | -18.3% (active) |
| C[C@@H](Oc1cc(-n2cnc3ccc(CN4CCN(C)CC4)cc32)sc1C(N)=O)c1ccccc1C(F)(F)F | -19.4% (active) |
| CC[C@@H]1C(=O)N(C)c2cnc(Nc3ccc(C(=O)NC4CCN(C)CC4)cc3OC)nc2N1C1CCCC1 | -42.1% (active) |
| CC(C)n1nc(C#Cc2cccc3cc(-c4cccc(C(F)(F)F)c4)ncc23)c2c(N)ncnc21 | 57.1% (inactive) |
| Nc1nc(-c2ccc(Cl)cc2)cc(-c2cc3ccccc3oc2=O)n1 | 125% (inactive) |
| O=C1C(c2c(O)[nH]c3ncccc23)=Nc2ccccc21 | 173% (inactive) |
| C=CCN1C(=O)/C(=C/C(=O)OC)S/C1=N\NC(=O)c1cc2ccc1/C=C\c1ccc(cc1)/C=C\2 | 91.8% (inactive) |
| CC(=O)n1c(/C(C#N)=C/c2ccc(N(C)C)cc2)cc2ccccc21 | 10.5% (inactive) |
| C[N+](C)(C)CN1C(=O)c2ccccc2C1=O | 96.1% (inactive) |
| S=C1CCCC(=S)N1 | 101% (inactive) |
| N#Cc1c2c(nc3n[nH]c(N)c13)CCCC2 | 87.3% (inactive) |

| Compound | growth |
| --- | --- |
| CN1CCN(CCCOc2ccc3ncnc(Nc4ccc(OCc5cccc(F)c5)c(Cl)c4)c3c2)CC1 | -42.3% (active) |
| CS(=O)(=O)Nc1cc(-c2ccc3ncnc(Nc4cccc(Cl)c4)c3c2)cnc1Cl | 2.67% (active) |
| O=C1/C(=C/c2ccc(-c3ccc(Cl)cc3)o2)SC(=S)N1CCc1ccc(O)cc1 | 8.32% (active) |
| CN[C@@H](C)C(=O)N[C@H]1CCS[C@H]2CC(C)(C)[C@@H](C(=O)N[C@H]3c4ccccc4C[C@H]3OCC#CC#CCO[C@@H]3Cc4ccccc4[C@@H]3NC(=O)[C@H]3N4C(=O)[C@@H](NC(=O)[C@H](C)NC)CCS[C@H]4CC3(C)C)N2C1=O | -47.4% (active) |
| CCN(CC)CC(O)COc1c(Br)c(Br)c(Br)c2c1OC(C)(C)C2 (stereo not given) | 14% (inactive) |
| CCOC(=O)/C(C#N)=C(\C)CCc1ccccc1 | 239% (inactive) |
| C=C1C(=O)O[C@H]2[C@H]1CC/C(COC(=O)c1cccc3ccccc13)=C\CC[C@@]1(C)O[C@@H]21 | -47.2% (active) |
| CCN(CC)c1ccc(CNc2ccnc3ccccc23)cc1 | 33.6% (inactive) |
| CCCCCn1c(C)cc(/C=C\c2ccc3cc(C)ccc3[n+]2C)c1C | -6.41% (active) |
| COc1ccc(-c2nc3c(N)c(CO)c(C)nc3o2)cc1 | 98.3% (inactive) |
| COc1cc(OC)c(C(=O)/C=C/c2cccc(C(F)(F)F)c2)c(OC)c1 | -26.6% (active) |
| COc1cccc(C(=O)NCCCNc2cc(-c3cn(-c4ccccc4)nc3-c3cccc(OC)c3)ccn2)c1 | 22.7% (inactive) |
| COc1ccc2c(c1)O/C(=C\c1cccc(OCC(=O)Nc3nc4c(s3)CCCC4)c1)C2=O | 27.4% (inactive) |
| COc1ccc(OC2=CC(=O)c3ccc(C)nc3C2=O)cc1 | 52.1% (inactive) |
| Cc1cccc(C)c1NCc1nnc(-c2ccc(O)cc2)o1 | 111% (inactive) |
| CN(C)CCC(=O)C1CC1 | 93.9% (inactive) |
| C[C@H]1[C@H]2[C@H]3CC[C@@H]4[C@@]5(C)C/C(=C/c6ccco6)C(=O)C(C)(C)[C@@H]5CC[C@@]4(C)[C@]3(C)CC[C@]23CO[C@]1(C)[C@@H](C(=O)/C=C\c1ccco1)C3 | 95.8% (inactive) |
| COc1ccc(C2=NN(C(=O)COc3ccc(Cl)cc3)C(O)(c3cc(F)c(Cl)cc3Cl)C2)cc1OC (stereo not given) | -42.2% (active) |
| COc1nccc2c(Sc3ccccc3)nc(N)nc12 | 97.6% (inactive) |
| C/C=C(/C)C(=O)OC1C=C(CO)C(=O)C(OC(=O)C2(C)OC2C)C1C(C)C (stereo not given) | -24.9% (active) |
